# Results from PubChem BioAssay.
# Activity calls are given as the source filed them.
# Key:
# [1] = test system: Human papillomavirus type 1a protein E7 (residues 44-93); test: small molecules binding HPV E7 44-93 – biochemical, small-molecule microarray, residues 44-93, 635 nm fluorescence, primary screen (AID 1108); settings: fluorescence 635 nm, higher = more signal;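 also: E7 fragment applied at 1 µg/mL in TBST for 1 h at 4 C; score combines spot fluorescence with its signal to noise ratio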
# [2] = hepatitis C replication reporter changes, two-sided – Huh7 cells, luciferase reporter, HCV replication inhibitor project, primary screen (AID 1109); settings: Huh7 HCV replicon luciferase reporter, 48 h; higher = more signal;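 also: huh7 hepatoma cells harbouring a luciferase neomycin HCV replicon reporter; luciferase luminescence as measure of HCV replicon replication; test concentration not given here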
# [3] = biological target: Left-right determination factor 2 (Homo sapiens) (UniProt O00292); test: small molecules binding LEFTY2 protein – biochemical, small-molecule microarray, 635 nm fluorescence scan, primary screen (AID 1110); settings: higher = more signal
# Sequence of Left-right determination factor 2 (Homo sapiens) (O00292 whole entry, looked up): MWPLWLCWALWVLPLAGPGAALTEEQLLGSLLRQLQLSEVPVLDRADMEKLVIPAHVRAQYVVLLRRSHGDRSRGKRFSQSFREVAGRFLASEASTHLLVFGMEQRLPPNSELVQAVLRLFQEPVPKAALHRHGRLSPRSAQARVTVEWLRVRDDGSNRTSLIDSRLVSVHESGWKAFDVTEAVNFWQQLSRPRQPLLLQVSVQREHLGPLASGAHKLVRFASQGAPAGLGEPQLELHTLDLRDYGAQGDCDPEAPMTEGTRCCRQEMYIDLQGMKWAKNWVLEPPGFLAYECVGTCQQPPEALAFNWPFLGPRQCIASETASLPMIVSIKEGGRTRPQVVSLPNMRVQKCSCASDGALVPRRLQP
# [4] = biological target: Calmodulin-1 (Homo sapiens) (UniProt P0DP23); test: small molecules binding calmodulin-1 with EGTA – biochemical, small-molecule microarray, Cy5-labelled CALM1, profiling panel (AID 1111); settings: Cy5-CALM1 binding fluorescence, higher = more signal;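 also: labelled calmodulin applied in Tris saline Tween buffer holding calcium plus EGTA and DTT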
# [5] = biological target: Calmodulin-1 (Homo sapiens) (UniProt P0DP23); test: small molecules binding Ca-loaded calmodulin-1 – biochemical, small-molecule microarray, Cy5-labelled CALM1, plus calcium, artefact control for SMM control-protein annotation, profiling panel (AID 1112); settings: Cy5-CALM1 binding fluorescence, higher = more signal;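 also: score merges spot fluorescence with signal to noise from triplicate slides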
# [6] = probe aWnt5a binding to arrayed compounds – biochemical, biotinylated probe, 635/667 nm fluorescence, primary screen (AID 1113); settings: small-molecule microarray, higher = more signal;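 also: score merges 667 nm fluorescence intensity with signal-to-noise per printed feature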
# [7] = probe aShh binding to arrayed compounds – biochemical, biotinylated probe, 635/667 nm fluorescence, primary screen (AID 1114); settings: small-molecule microarray, higher = more signal;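 also: probe is biotin-labelled aShh protein from a stem cell growth factor screen; measures binding of labelled protein to compounds printed on the slide; score merges feature fluorescence at 667 nm with signal-to-noise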
# [8] = probe aNog binding to arrayed compounds – biochemical, biotinylated probe, 635/667 nm fluorescence, primary screen (AID 1115); settings: small-molecule microarray, higher = more signal;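 also: probe is biotinylated aNog protein used at 0.15 µg/mL for 1 h at 4 C; z-score combines 667 nm fluorescence of each spot with its signal to noise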
# [9] = biological target: Torsin-1A-interacting protein 1 (Homo sapiens) (UniProt Q5JTV8); test: compound microarray binding of lysate hLAP1 – cell lysate, small-molecule microarray, COS7 lysate, 635/667 nm fluorescence, primary screen (AID 1116); settings: 635 nm fluorescence, higher = more signal
# Sequence of Torsin-1A-interacting protein 1 (Homo sapiens) (Q5JTV8 whole entry, looked up): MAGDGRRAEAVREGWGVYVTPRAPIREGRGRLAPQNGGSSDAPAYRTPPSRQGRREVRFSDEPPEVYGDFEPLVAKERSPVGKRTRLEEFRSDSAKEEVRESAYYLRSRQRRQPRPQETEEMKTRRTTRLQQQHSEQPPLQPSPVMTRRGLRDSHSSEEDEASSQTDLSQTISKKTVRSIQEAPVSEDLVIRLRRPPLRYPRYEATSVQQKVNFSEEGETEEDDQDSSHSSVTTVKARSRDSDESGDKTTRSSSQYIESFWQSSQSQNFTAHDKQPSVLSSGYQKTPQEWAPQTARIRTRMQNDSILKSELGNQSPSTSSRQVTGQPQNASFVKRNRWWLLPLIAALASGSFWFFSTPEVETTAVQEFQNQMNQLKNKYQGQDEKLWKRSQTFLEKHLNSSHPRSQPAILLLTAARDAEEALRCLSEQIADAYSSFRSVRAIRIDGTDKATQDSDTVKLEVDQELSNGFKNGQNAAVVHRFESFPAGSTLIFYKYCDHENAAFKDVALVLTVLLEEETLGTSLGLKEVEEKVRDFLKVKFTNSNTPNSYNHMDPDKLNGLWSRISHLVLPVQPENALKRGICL
# [10] = biological target: Alpha-bungarotoxin (Bungarus multicinctus) (UniProt P60615); test: compounds binding labelled alpha-BTX control protein – biochemical, small-molecule microarray, Alexa647 label, 635/667 nm fluorescence, artefact control for SMM control protein annotation, profiling panel (AID 1117); settings: alpha-BTX-A647 binding fluorescence, higher = more signal
# Sequence of Alpha-bungarotoxin (Bungarus multicinctus) (P60615 whole entry, looked up): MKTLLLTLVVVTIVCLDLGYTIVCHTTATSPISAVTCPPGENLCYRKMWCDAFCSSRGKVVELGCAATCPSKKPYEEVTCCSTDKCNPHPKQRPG
# [11] = biological target: Albumin (Bos taurus) (UniProt P02769); test: compounds binding labelled BSA control protein – biochemical, small-molecule microarray, Alexa647 label, 635/667 nm fluorescence, artefact control for SMM control protein annotation, profiling panel (AID 1118); settings: BSA-A647 binding, fluorescence 635 nm, higher = more signal;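 also: score merges 667 nm emission intensity and signal-to-noise per printed compound spot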
# Sequence of Albumin (Bos taurus) (P02769 whole entry, looked up): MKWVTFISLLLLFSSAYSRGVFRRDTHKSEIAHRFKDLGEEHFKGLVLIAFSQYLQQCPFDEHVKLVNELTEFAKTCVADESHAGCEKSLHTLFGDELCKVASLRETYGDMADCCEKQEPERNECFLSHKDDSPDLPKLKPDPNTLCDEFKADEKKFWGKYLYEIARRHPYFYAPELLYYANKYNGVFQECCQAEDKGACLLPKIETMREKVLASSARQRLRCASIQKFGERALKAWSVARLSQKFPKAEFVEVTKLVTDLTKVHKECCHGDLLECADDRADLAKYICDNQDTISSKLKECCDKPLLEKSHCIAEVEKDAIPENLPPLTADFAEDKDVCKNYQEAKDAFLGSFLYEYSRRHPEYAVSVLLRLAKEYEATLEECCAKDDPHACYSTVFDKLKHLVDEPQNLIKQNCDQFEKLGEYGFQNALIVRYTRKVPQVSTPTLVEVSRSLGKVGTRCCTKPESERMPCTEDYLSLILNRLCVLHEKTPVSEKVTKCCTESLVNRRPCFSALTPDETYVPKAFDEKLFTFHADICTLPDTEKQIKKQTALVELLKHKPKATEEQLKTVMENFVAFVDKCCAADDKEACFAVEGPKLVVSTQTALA
# [12] = probe aXIP binding to arrayed compounds – biochemical, NeuroSMM set, 635/667 nm fluorescence, primary screen (AID 1119); settings: small-molecule microarray, higher = more signal, called active from +8 up or from −8 down;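 also: probe is the protein aXip251-270 applied at 1 µg/mL to compound-printed slides; binding of probe to printed compounds measured as 667 nm fluorescence plus signal to noise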
# [13] = probe aNOTCH3 binding on compound microarray – biochemical, small-molecule microarray, 635/667 nm fluorescence, primary screen (AID 1120); settings: higher = more signal;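 also: probe is a biotin-tagged antibody raised against NOTCH3 rather than NOTCH3 protein; score merges spot fluorescence near 667 nm with spot signal to noise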
# [14] = probe aNOTCH2 binding on compound microarray – biochemical, small-molecule microarray, 635/667 nm fluorescence, primary screen (AID 1121); settings: higher = more signal;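 also: score merges feature fluorescence read at 667 nm with its signal to noise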
# [15] = biological target: Carbonic anhydrase 2 (Homo sapiens) (UniProt P00918); test: compounds binding carbonic anhydrase 2 – biochemical, small-molecule microarray, Alexa647-labelled CAII, profiling panel (AID 1122); settings: CAII-A647 binding fluorescence, higher = more signal
# [16] = COS7 lysate on small-molecule microarray, probe aHis, 635 nm (AID 1123); settings: COS7 cell lysate, fluorescence, higher = more signal;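 also: z-score combines 667nm fluorescence intensity with signal-to-noise per printed compound spot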
# [17] = probe aLAP1 signal on lysate-treated microarray – cell lysate, small-molecule microarray, COS7 lysate, primary screen (AID 1124); settings: probe aLAP1, fluorescence, higher = more signal;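 also: lysate comes from COS7 cells expressing LAP1 and is applied at 0.3 µg/mL; score merges spot fluorescence near 667 nm with signal-to-noise over triplicate slides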
# [18] = test system: Sam68 (KHDRBS1); test: compounds binding KHDRBS1 protein – biochemical, small-molecule microarray, 635 nm fluorescence, primary screen (AID 1125); settings: higher = more signal;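 also: score merges 667 nm channel intensity with signal to noise over triplicate slides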
# [19] = test system: Chordin-like protein 2 (CHRDL2); test: compounds binding chordin-like 2 – biochemical, small-molecule microarray, 635 nm fluorescence, primary screen (AID 1126); settings: fluorescence 635 nm, higher = more signal;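 also: printed compound slides probed with Chrdl2 protein at 4 µg/mL for 1 h at 4 C; score merges 667 nm emission intensity with signal to noise over three replicate slides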
# [20] = biological target: Concanavalin-A (Canavalia ensiformis) (UniProt P02866); test: compounds binding concanavalin A lectin – biochemical, small-molecule microarray, Alexa647 label, 635 nm, artefact control for SMM control protein annotation, primary screen (AID 1127); settings: ConA-A647 binding fluorescence, higher = more signal;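 also: z combines 667 nm emission intensity with signal-to-noise across three replicate slides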
# Sequence of Concanavalin-A (Canavalia ensiformis) (P02866 whole entry, looked up): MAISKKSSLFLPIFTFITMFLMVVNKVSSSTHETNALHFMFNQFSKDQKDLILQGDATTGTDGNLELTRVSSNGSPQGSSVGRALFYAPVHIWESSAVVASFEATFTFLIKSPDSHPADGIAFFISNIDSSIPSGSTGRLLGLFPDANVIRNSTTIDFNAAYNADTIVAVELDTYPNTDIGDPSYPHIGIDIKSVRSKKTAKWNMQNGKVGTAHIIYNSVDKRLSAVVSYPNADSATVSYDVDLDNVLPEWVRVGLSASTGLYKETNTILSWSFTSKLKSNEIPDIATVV
SMILES,composite z-score [1],z-score [2],composite z-score [3],composite z-score [4],composite z-score [5],composite z-score [6],composite z-score [7],composite z-score [8],composite z-score [9],composite z-score [10],composite z-score [11],composite Z-score [12],composite z-score [13],composite z-score [14],composite z-score [15],composite z-score [16],composite z-score [17],composite z-score [18],composite z-score [19],composite z-score [20]
CN(C)c1ccc(C(O)C2C=CC3C(=O)N(c4ccccc4)C(=O)C3N2Nc2ccc([N+](=O)[O-])cc2)cc1 (stereo not given),1.37,-1.52,-0.162,0.603,-0.534,0.0809,0.0697,0.638,0.926,1.46,0.653,0.103 (inactive),0.307,-0.133,0.27,2.1,0.15,1.29,-0.437,1.05
CN(C)C(=O)[C@@]1(CCS(=O)(=O)c2ccccc2)N=C(c2ccc(OCCCO)cc2)O[C@H]1c1ccccc1,1.46,-1.76,-0.757,1.47,0.759,0.16,0.207,0.812,1.84,1.9,1.02,1.19 (inactive),0.413,-0.115,0.646,2.15,0.862,1.16,-0.98,0.761
CCOC(=O)C[C@H]1[C@H](OC(=O)c2ccccc2-c2ccccc2)[C@@H](NC(=O)c2ccc(-c3ccccc3)cc2)c2cc(OCCCO)ccc2N1C(=O)c1ccc2ccccc2n1,0.521,-1.24,0.465,0.105,-0.09,-0.0445,-0.0035,0.233,-0.0823,1.86,0.275,0.367 (inactive),0.0715,-0.0441,0.131,0.406,0.272,1.06,0.304,0.513
CC(=O)c1ccc(C(O)C2C=CC3C(=O)N(c4ccccc4)C(=O)C3N2Nc2ccc(C#N)cc2)cc1 (stereo not given),0.909,-0.0483,0.0172,1.11,0.586,-0.172,0.149,-0.409,0.142,1.33,0.962,0.824 (inactive),0.119,-0.0023,0.759,2.46,-0.1,1.1,-0.624,1.13
CC(C)[Si](C#C[Si](C(C)C)(C(C)C)C(C)C)(O[C@H](C)c1cn([C@H](CO)Cc2ccccc2)nn1)C(C)C,0.534,-0.677,0.182,-0.0641,-0.393,-0.0924,-0.0977,-0.122,0.227,-0.0846,0.544,-0.397 (inactive),-0.0699,-0.145,0.0728,0.713,-0.268,0.193,0.498,1.03
O=C(N1CCCCC1)[C@@]1(CCS(=O)(=O)c2ccccc2)COC(c2ccc(OCCCO)cc2)=N1,0.517,-0.98,-0.0902,0.695,-0.438,0.0374,-0.0064,-0.489,1.51,0.632,0.107,0.674 (inactive),0.289,0.207,0.582,2.66,0.729,1.31,0.225,1.1
NCCCCCNC(=O)[C@@H]1C[C@@H]2C(=O)NCC(=O)N2[C@@H]1c1cccc(OCCO)c1,1.2,-0.878,0.79,0.885,0.433,-0.0202,0.412,0.217,0.513,1.01,0.411,0.401 (inactive),0.154,-0.0366,0.443,0.506,0.954,1.32,0.788,1.17
COC(=O)C1=CC(CCCO)=CC(C2CC2)N(C)C=C1C(=O)OC (stereo not given),-0.105,-0.902,-0.087,0.727,0.295,-0.184,0.449,-0.328,1.03,-0.24,1.04,0.856 (inactive),-0.0108,-0.0668,0.97,1.09,0.687,0.0065,-0.761,0.0472
CN(C)CCCNC(=O)[C@@H]1c2ccccc2C(=O)N(Cc2ccccc2Cl)[C@H]1c1ccc(CO)cc1,0.0979,-1.7,-0.505,-0.139,-0.464,-0.124,-0.114,0.213,0.779,1.74,0.301,0.247 (inactive),-0.236,-0.0993,0.73,1.17,0.982,0.671,-0.349,-0.284
CCOC(=O)C[C@H]1[C@H](OC(=O)c2cc3ccccc3oc2=O)[C@@H](NC(=O)Cc2ccc(OC)cc2)c2cc(OCCCO)ccc2N1C(=O)c1ccc2ccccc2n1,0.178,-0.664,0.774,-0.0597,-0.399,0.0257,-0.214,0.0023,0.514,0.26,-0.116,-0.431 (inactive),-0.152,-0.0666,0.353,0.303,0.096,0.206,0.583,0.0304
COCCOC(=O)N1C(=O)[C@@]2(c3cc(C#Cc4ccc(OC)cc4)ccc31)[C@H](c1ccccc1OCCO)N1[C@H](c3ccccc3)[C@H](c3ccccc3)OC(=O)[C@H]1[C@@H]2C(=O)N1CCCCCCC1,1.03,-1.36,1.17,2.84,1.6,1.26,2.59,3.38,5.26,1.8,0.164,6.24 (inactive),1.81,0.956,0.934,2.08,0.512,0.484,1.43,0.908
